65 molecules from publication PMC4552634, “A New Set of Chemical Starting Points with Plasmodium falciparum Transmission-Blocking Potential for Antimalarial Drug Discovery” (PLoS ONE, 2015) can be followed below.

Out of some 13,000 compounds screened, about 3,200 (25%) showed an effect of 50% or more. The list shows a part of the results.

The experiment deals with P. falciparum stage V gametocytes. Also on record: BacTiter-Glo ATP luminescence viability of purified stage V gametocytes in 384-well plates, per cent inhibition versus DMSO. Particulars: 48 h, 5 µM; inhibitor.
`COC(=O)Nc1ccc(-c2ccc(C(=O)NC3CCN(C[C@H](O)c4ccnc5ccc(OC)cc45)CC3)cc2)c(C)c1` [TCMDC-141170]: the % Inhibition (commonly the change of the read-out against control, counted positive when it falls) was -22.09%.

`CC(CCc1ccccc1)NCC(O)c1ccc2c3c(cccc13)C(=O)N2C` (stereo not drawn) [TCMDC-131252]: the “% Inhibition” value was 17.04%.

`COc1ccc(CNCc2ccc(-c3ccc(-c4nc5cccc(C)c5[nH]4)s3)cc2)cc1.O=C(O)C(F)(F)F` [TCMDC-132727]: the “% Inhibition” value came to 15.75%.

As to `Cc1ccccc1N1CCN(c2ncc(C(=O)NC3CC3)cc2Cl)CC1` [TCMDC-134602], the “% Inhibition” value was found to be 6.226%.

As for `CC12CCC(C(=O)N(CC(O)Cn3c4ccc(Cl)cc4c4cc(Cl)ccc43)C1=O)C2(C)C` (centres unmarked) [TCMDC-125719], the “% Inhibition” value stood at 82.98%.

Regarding `CN(c1ccc2c(c1)nc(NCc1ccccc1)n2C)c1ccnc(Nc2ccc(CS(C)(=O)=O)cc2)n1` [TCMDC-138740], the “% Inhibition” value is recorded as 25.8%.

For `O=C(Nc1ccc2nc3n(c(=O)c2c1)CCCCC3)C(=O)N1CCN(c2ccc(F)cc2)CC1` [TCMDC-125293], the “% Inhibition” value came to -18.55%.

Consider `CCC(CN1C(=O)C(c2ccccc2)(c2ccccc2)N=C1N)c1ccccc1` (centres unmarked) [TCMDC-136879], for which the “% Inhibition” value is on record as 66.04%.

For the molecule `COc1cc2nc(N(C)C)nc(Nc3ccc4c(cnn4Cc4ccccc4)c3)c2cc1OC` [TCMDC-138082], the “% Inhibition” value is on record as 11.6%.

Regarding `Fc1ccc2[nH]c(-c3cccc(-c4ccc(CNCC5CCCO5)cc4)c3)nc2c1.O=C(O)C(F)(F)F` (centres unmarked) [TCMDC-133105], the “% Inhibition” value came to -0.6383%.

Turning to `CCOc1ccccc1CNc1nccc(NCCc2cn(C)c3ccccc23)n1` [TCMDC-135123], the “% Inhibition” value amounted to 47.81%.

Turning to `FC(F)(F)c1cccc(NC(=S)NN=Cc2ccccn2)c1` [TCMDC-123509], the “% Inhibition” value was found to be 31.63%.

Consider `CC1(C)CCCN(C(=O)Cc2ccc3c(c2)CCCC3)C1CN1CC=CC1` (stereo not drawn) [TCMDC-131637], for which the “% Inhibition” value is 3.216%.

As to `CCOC(=O)c1ccc(N2CCCCC2)c(NC(=O)C(Cl)(Cl)Cl)c1` [TCMDC-125786], the “% Inhibition” value came out at -22.75%.

With `CC1CCCCN1Cc1cccc(-c2c[nH]c3nc(NC4CCCC4)ncc23)c1` (stereo not drawn) [TCMDC-133776], the “% Inhibition” value is reported as -28.36%.

Take `Cc1cc(F)ccc1[C@H]1CNCCN1C(=O)N(C)[C@@H](C)c1cc(C(F)(F)F)cc(C(F)(F)F)c1` [TCMDC-138495]: the “% Inhibition” value turned out to be 76.86%.

As for `Clc1cc(Cl)c2c(c1)C(NCCCNc1nc3ccccc3[nH]1)CCO2` (centres unmarked) [TCMDC-139802], the “% Inhibition” value came to -25.37%.

Regarding `COc1cc(O)c2c(=O)c(OC)c(-c3cccc(Cl)c3OCC(=O)O)oc2c1OC` [TCMDC-131682], the “% Inhibition” value worked out at 2.376%.

`Cc1[nH]c(C)c(-c2ccc(-c3ccccc3C(F)(F)F)nc2)c(=O)c1Br` [TCMDC-135881]: the “% Inhibition” value came out at 80.96%.

For the molecule `O=C(Nc1nc2cc(S(=O)(=O)NCc3ccc(Cl)c(Cl)c3)ccc2n1CCCN1CCCC1)c1ccc(Cl)cc1` [TCMDC-141622], the “% Inhibition” value is reported as 64.1%.

`CCOc1cc(C(=O)NCCCN2CCCCC2C)ccc1-c1nc2ccc(Cl)cc2[nH]1` (stereo not drawn) [TCMDC-140915]: the “% Inhibition” value is recorded as 4.733%.

As for `C[C@@H]([C@@H](CCCc1ccc(Cl)cc1)C(=O)N[C@H](C(=O)Nc1cccnc1)C(C)(C)C)N(O)C=O` [TCMDC-138383], the “% Inhibition” value is given as -4.065%.

Turning to `COc1ccc(-c2ccc(NC(=O)c3cccc(Cl)c3)cc2)cc1CN(C)CCO` [TCMDC-132527], the “% Inhibition” value stood at 86.37%.

Turning to `CC(C)CCN(Cc1cncn1Cc1cccc(C(F)(F)F)c1)C(=O)c1ccccc1C#N` [TCMDC-132457], the “% Inhibition” value was 14.87%.

Consider `Cc1cc(NC2CCN(CC3CCCCC3)C2)nc(Nc2ccc(Cl)cc2)n1` (centres unmarked) [TCMDC-137018], for which the “% Inhibition” value stood at 51.98%.

For `COc1ccc(Cc2c(C)nc3nc(N)nc(N)c3c2C)cc1OC` [TCMDC-137649], the “% Inhibition” value was 1.878%.

For `Cc1ccc(CNC(=O)[C@H](CCCN)Nc2cc(C)nc(Nc3ccccc3)n2)cc1` [TCMDC-134744], the “% Inhibition” value is listed as 61.85%.

As to `CC1CCC(NCc2ccc3c(CNC4CCC(C)CC4)c(O)ccc3c2O)CC1` (centres unmarked) [TCMDC-137587], the “% Inhibition” value came to -63.23%.

On to `Cc1cc(-c2cccc3c(C(=O)N4CCc5cc6nccc(N7CCN8CCC[C@H]8C7)c6cc54)cccc23)cc(C)n1` [TCMDC-139793], for which the “% Inhibition” value was 31.07%.

With `O=C(NCC1CCC(C(=O)NCCN2CCCCC2)CC1)c1ccc(O)c(-c2ccc(Cl)c(Cl)c2)c1` (centres unmarked) [TCMDC-140889], the “% Inhibition” value is given as 5.118%.

In the case of `Cc1ccc(NC(=O)c2ccc(CN3CCCN(CC4CCCCC4)CC3)cc2)cc1F` [TCMDC-136393], the “% Inhibition” value is listed as -36.95%.

For `CN1CCCC1CCNc1ncc2c(-c3ccc(NC(=O)Nc4cc(C(F)(F)F)ccc4F)c(F)c3)nn(C)c2n1` (centres unmarked) [TCMDC-141610], the “% Inhibition” value is 99.17%.

`COc1ccc(-c2csc(C(=O)NC3CCC(N4CCC(c5ccccc5C)CC4)CC3)c2)cc1` (stereo not drawn) [TCMDC-134109]: the “% Inhibition” value is 30.06%.

For the molecule `O=C(Nc1ccc(C(F)(F)F)cc1)NC1CCN(c2ccnc3cc(Cl)ccc23)CC1` [TCMDC-133568], the “% Inhibition” value is -13.61%.

Consider `O=C(Nc1ccc(-c2nc3ccccc3[nH]2)cc1)c1ccc(S(=O)(=O)N2CCCCC2)cc1` [TCMDC-125834], for which the “% Inhibition” value was determined as -22.63%.

Regarding `CCCCCN1CCC(NS(=O)(=O)c2cccc(C(=O)Nc3cccc(C(F)(F)F)c3)c2)C1` (centres unmarked) [TCMDC-132488], the “% Inhibition” value is recorded as -38%.

Consider `COc1ccc(S(=O)(=O)N2CCC3(CC2)OCC(=O)NC3c2ccc(Cl)c(Cl)c2)cc1` (stereo not drawn) [TCMDC-133797], for which the “% Inhibition” value is 8.685%.

With `CC(C)c1ccc(CN2CCC(CNC(=O)c3cc(-c4ccccc4F)cs3)C2)cc1` (centres unmarked) [TCMDC-134436], the “% Inhibition” value was found to be 107.7%.

On to `C#CC[C@@H](NC(N)=O)C(=O)O` [TCMDC-131404], for which the “% Inhibition” value is -1.405%.

Take `COc1ccc(NC(=O)/C=C/c2ccccc2Cl)cc1OCCN1CCC(NCc2ccccc2)CC1` [TCMDC-140746]: the “% Inhibition” value turned out to be -31.11%.

Take `CCOC(=O)c1ccc(N2CCN(c3cc(C)ccc3C)CC2)c(NC(=O)Nc2ccc(Cl)c(Cl)c2)c1` [TCMDC-123849]: the “% Inhibition” value is reported as 0.9649%.

In the case of `Cc1cccc2nc(-c3cccc(-c4ccc(CNCc5cccc(N)c5)cc4)c3)[nH]c12.O=C(O)C(F)(F)F` [TCMDC-132930], the “% Inhibition” value is reported as -5.493%.

With `O=C(c1ccccc1)N(Cc1ccccc1-c1ccc(CNCCc2ccccc2)cc1)C1CCN(Cc2ccccc2)CC1` [TCMDC-140531], the “% Inhibition” value turned out to be 62.45%.

For `CN(c1cc(NC(=O)c2ccc(F)cc2)ccn1)C1CCN(Cc2cccc(F)c2)CC1` [TCMDC-135019], the “% Inhibition” value amounted to 38.57%.

Consider `c1ccc(Oc2ccc(Nc3ccnc4cc(-c5ccc(CN6CCOCC6)o5)ccc34)cc2)nc1` [TCMDC-138424], for which the “% Inhibition” value was determined as 11.61%.

For the molecule `CC(C)CNCc1cccc(-c2ccc(CN(C(=O)NC3CCCCC3)C3CCN(Cc4ccccc4)CC3)cc2)c1` [TCMDC-140634], the “% Inhibition” value amounted to 102.1%.

`COc1cc2c(cc1OC)CN(CCCCc1ccc(NC(=O)c3cc(Cl)cc(Cl)c3)cc1)CC2` [TCMDC-138174]: the “% Inhibition” value was -15.17%.

As to `c1cc(CN2CCN(c3ccncc3)CC2)cc(-c2ccc(-c3nc4ccccc4[nH]3)cc2)c1` [TCMDC-132921], the “% Inhibition” value came out at 36.65%.

As for `CC1(C)N=C(N)N=C(N)N1OCCc1cccc2ccccc12` [TCMDC-131663], the “% Inhibition” value is 2.124%.

`CN1CCCN(Cc2cccc(-c3ccc(CNC(=O)c4cccc(Cl)c4)c(F)c3)c2)CC1` [TCMDC-133370]: the “% Inhibition” value is 8.787%.

As for `COc1cc(Nc2ccnc3cc(-c4nccs4)ccc23)ccc1OCCCc1nc2ccccc2[nH]1` [TCMDC-138339], the “% Inhibition” value is reported as -6.497%.

As to `Cc1c(Cl)ccc2c(C(=O)Nc3ccncc3)cc(-c3cccnc3)nc12` [TCMDC-125224], the “% Inhibition” value was 6.226%.

For the molecule `Cn1c(=N)n(CC(=O)N2CCc3ccc(Cl)cc3C2Cc2ccc(Cl)c(Cl)c2)c2ccccc21` (centres unmarked) [TCMDC-138699], the “% Inhibition” value was 109.1%.

In the case of `N=C1NC(=N)N(OCCCCCCON2C(=N)NC(=N)NC2C=Cc2ccccc2)C(C=Cc2ccccc2)N1` (centres unmarked) [TCMDC-131602], the “% Inhibition” value is -13.97%.

On to `COc1cccc(Nc2nc(C)cc(NC3CCN(Cc4ccccc4)CC3)n2)c1` [TCMDC-134022], for which the “% Inhibition” value turned out to be -46.19%.

Turning to `Cc1cc2nc(-c3ccc(/C=C/C(=O)NCc4ccc(Cl)c(Cl)c4)cc3)[nH]c2cc1C` [TCMDC-140437], the “% Inhibition” value is 1.168%.

Consider `O=C(/C=C/c1ccc(Cl)c(Cl)c1)NCCCCCN1CCC(C(=O)Nc2ccc(Cl)cc2)CC1` [TCMDC-136116], for which the “% Inhibition” value is recorded as -21.25%.

As for `O=C(Nc1ccc(Cn2ncc(N3CCCNCC3)c(Cl)c2=O)cc1)Nc1ccc(C(F)(F)F)cc1` [TCMDC-133328], the “% Inhibition” value is recorded as -22.6%.

Consider `CCCCCCCN1CC[C@@H](CCCc2ccnc3ccc(OCCN4CCNCC4)cc23)[C@@H](CC)C1` [TCMDC-139817], for which the “% Inhibition” value came to 103.1%.

For the molecule `CN1CCN(c2nc(NCCc3ccc(O)cc3)nc(NCc3ccccc3-c3ccc(C(F)(F)F)cc3)n2)CC1` [TCMDC-138322], the “% Inhibition” value is recorded as -8.259%.

In the case of `NOCCCOc1ccccc1` [TCMDC-123474], the “% Inhibition” value was -11.28%.

With `Cc1ccc(CN2CCN(c3cc4c(cc3Cl)CCN4C(=O)Cc3ccc(Cl)c(NC(=O)Nc4cccc(C#N)c4)c3)CC2)cc1` [TCMDC-139471], the “% Inhibition” value is recorded as 12.97%.

On to `O=C(/C=C/c1ccc2ccccc2c1)NCCCCCN1CCC(c2c[nH]c3ccccc23)CC1` [TCMDC-139206], for which the “% Inhibition” value amounted to 99.19%.

For `CC(C)(C)[C@@H](Nc1ccc(C#N)c2ccccc12)C(=O)NC1(Cc2ccc(O)cc2)CCCC1` [TCMDC-136782], the “% Inhibition” value is recorded as 18.1%.

As for `Cc1[nH]c2ccccc2c1C1CCN(CCCCNC(=O)c2ccc(-c3ccc(C#N)cc3)cc2)CC1` [TCMDC-138808], the “% Inhibition” value worked out at 60.39%.
